The list is not random: actives were taken first. Their share in the collection is about 1.4%.
A3G deaminase: inhibitors of human APOBEC3G DNA deaminase | recombinant A3G, ssDNA deamination FAM/TAMRA fluorescence | inhibition, % at 20 µM | actives 0.28% (n = 330,000) | AID 493012;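 active = inhibition of at least 40% at 20 µM, with no more than 30% in the related APOBEC3A deaminase screen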
FAS-TE inh: FAS thioesterase (human) inhibition | P49327 | actives 0.67% (n = 360,000) | recombinant FAS-TE, OMFH fluorogenic substrate, fluorescence endpoint | inhibition, % at 15 µM | AID 602261;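 active = compounds whose normalised, plate-corrected inhibition of enzyme fluorescence in the single-dose primary screen is 50% or more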
GC-A act: GC-A (human) enzyme activation; P16066; HEK293 GC-A cells, cGMP TR-FRET, EC30 ANP; 0% at EC30 ANP, 100% saturating ANP; activation, % at 10 µM; actives 0.14% (n = 370,000); in the data active = activation above about 40%
A3A deaminase: human APOBEC3A DNA deaminase inhibition | inhibition, % at 20 µM | actives 0.41% (n = 330,000) | recombinant A3A, FAM/TAMRA ssDNA deamination fluorescence | P31941;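 active = at least 40% inhibition at 20 µM here, with at most 30% in a related deaminase screen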
NPR2 activator: GC-B (human) receptor activation; P20594; HEK293-GC-B cells, CNP EC30, cGMP TR-FRET; 0% at EC30 CNP, 100% saturating CNP; activation, % at 10 µM; actives 0.11% (n = 370,000); AID 1920062;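 active = activation at 10 µM reaching about 35% in either raw or pattern-adjusted values, limit read from the data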
FAS-TE inh conf: FAS thioesterase (human) inhibition, confirmation | actives 45% (n = 2,300) | shares compounds with FAS-TE inh | inhibition, % at 15 µM | recombinant FAS-TE, OMFH fluorogenic substrate, fluorescence;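 active = compounds inhibiting the enzyme by at least 50% at 15 µM in any one of the replicates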
Large screens that a line does not name were inactive (follow-up assays come after a bar, where shown).

CCCCC(CC)C(=O)Nc1cc([N+](=O)[O-])ccc1F (stereo not drawn)	FAS-TE inh 79 | FAS-TE inh conf 71
CCCCC(CC)C(=O)Nc1ccccc1C#N (stereo not drawn)	none
CC(Oc1ccccc1)C(=O)N1CCC2(CC1)Oc1ccc(F)cc1C(=O)C21CC(c2ccccc2)=NO1 (stereo not drawn)	FAS-TE inh 62 | FAS-TE inh conf inactive
O=C(OC12CCCN(C1)/C(=C/c1cccc(Cl)c1)C2)c1cccc(F)c1 (stereo not drawn)	none (no result: A3G deaminase, FAS-TE inh, A3A deaminase)
COc1cc(C(=O)NCc2ccncc2)cc(OC)c1OC	none
Nc1ccc2ccc(NS(=O)(=O)N3CCCCC3)cc2c1	none (no result: A3G deaminase, FAS-TE inh, A3A deaminase)
Cc1c(Cl)c([N+](=O)[O-])nn1CCCC(=O)Nc1cc(Oc2ccccc2)cc([N+](=O)[O-])c1	FAS-TE inh 53 | FAS-TE inh conf inactive
O=C(Nc1ccc(Cl)c(Cl)c1)c1ccc(Cl)c(Cl)c1	none
Cc1ccc(-n2c(SCC(=O)NCC3CCCO3)nc3ccccc3c2=O)cc1C (stereo not drawn)	none
O=C(/C=C/c1cccs1)N1CCC2(CC1)Oc1ccc(Cl)cc1C(=O)C21CC(c2ccccc2)=NO1 (stereo not drawn)	FAS-TE inh 73 | FAS-TE inh conf inactive
CCN1Cc2nnn(Cc3ccccc3)c2-c2cc(F)ccc2S1(=O)=O	none (no result: A3G deaminase, FAS-TE inh, A3A deaminase)
CCC(=O)Nc1cccc(C2=NOC3(C2)C[C@@H](C(N)=O)N(C(=O)c2ccccc2C(=O)c2ccccc2)C3)c1 (stereo partly drawn)	none
O=C(Nc1nc2ccc(F)cc2s1)C1CCN(S(=O)(=O)c2cc([N+](=O)[O-])ccc2Cl)CC1	none
CC1CCCC(C)N1C(=O)COC(=O)c1cc([N+](=O)[O-])ccc1N1CCOCC1 (stereo not drawn)	FAS-TE inh 63 | FAS-TE inh conf 74
Cc1c(Cl)c([N+](=O)[O-])nn1CCCC(=O)N(Cc1ccccc1)Cc1ccccc1	FAS-TE inh 63 | FAS-TE inh conf 61
COC(=O)[C@]12C[C@H](CC(=O)NCc3cccc(C(F)(F)F)c3)C(=O)N(Cc3ccc4c(c3)OCO4)C1=C[C@H](C(C)(C)C)O[C@@H]2C	none (no result: A3G deaminase, FAS-TE inh, A3A deaminase)
Cc1c(Br)c([N+](=O)[O-])nn1CC(=O)Nc1ccc(Cc2ccncc2)cc1	FAS-TE inh 68 | FAS-TE inh conf 64
COc1ccc2c(c1)[C@@H]1[C@H](CO2)[C@H](c2ccccc2)[C@]2(C)C(=O)Nc3ccc(C)cc3C(=O)N12	FAS-TE inh 83 (no result: GC-A act, NPR2 activator) | FAS-TE inh conf inactive
COc1ccc2c(c1)OC[C@H]1[C@H]2N2C(=O)c3ccccc3NC(=O)[C@@]2(C)[C@H]1c1ccccc1	FAS-TE inh 70 | FAS-TE inh conf inactive
COc1ccc2c(c1)C(=O)N1[C@H]3c4cc(C)ccc4OC[C@@H]3[C@H](c3ccccc3)[C@]1(C)C(=O)N2	FAS-TE inh 73 | FAS-TE inh conf inactive
Cc1ccc(N2C(=N)/C(=C3/Nc4ccccc4S3)C(c3ccccc3)C2=O)cc1 (stereo not drawn)	FAS-TE inh 63 (no result: A3G deaminase, A3A deaminase) | FAS-TE inh conf inactive
O=C(C(=O)N1CCC(CNS(=O)(=O)c2cccc(C(F)(F)F)c2)CC1)c1cc2ccccc2o1	none (no result: A3G deaminase, FAS-TE inh, A3A deaminase)
CC(=O)OCCn1c2nc(=O)[nH]c(=O)c-2nc2cc(C)c(C)cc21	none
Cc1sc(N2CCN(S(=O)(=O)c3ccc4c(c3)NC(=O)CO4)CC2)nc1-c1ccccc1	FAS-TE inh 70 | FAS-TE inh conf 68
C[C@@H]1CN([C@H](C)CO)C(=O)c2cc(NS(=O)(=O)c3ccccc3)ccc2O[C@@H](C)CCCCO[C@@H]1CN(C)Cc1ccc(Cl)c(Cl)c1	none (no result: A3G deaminase, FAS-TE inh, A3A deaminase)
C[C@H]1[C@@H](N)CC[C@@]23CCCN2C(=O)CCC[C@@H]13	none (no result: A3G deaminase, FAS-TE inh, A3A deaminase)
CCOC(=O)C1CCN(C(=O)COC(=O)c2cc([N+](=O)[O-])ccc2N2CCOCC2)CC1	FAS-TE inh 70 | FAS-TE inh conf 71
N#Cc1ccc(Oc2c(Cl)cncc2Cl)cc1	none
CC(=O)Nc1ccc(NC(=O)c2ccccc2S(=O)(=O)c2ccc([N+](=O)[O-])cc2)cc1	FAS-TE inh 59 | FAS-TE inh conf 64
O=C(O)CCS(=O)(=O)c1cccc2cccnc12	none
COc1ccccc1NC(=O)c1ccccc1S(=O)(=O)c1ccc([N+](=O)[O-])cc1	FAS-TE inh 54 | FAS-TE inh conf 63
Cc1cc(NS(=O)(=O)C2CCN(C(=O)Cc3ccc(Cl)c(Cl)c3)CC2)no1	none (no result: A3G deaminase, FAS-TE inh, A3A deaminase)
NC(=O)[C@H]1CC2(CC(c3cccc(NC(=O)CC(c4ccccc4)c4ccccc4)c3)=NO2)CN1C(=O)C(c1ccccc1)c1ccccc1 (stereo partly drawn)	FAS-TE inh 67 | FAS-TE inh conf inactive
COc1cc(OC)c2ccc(=O)oc2c1C(CC(=O)N1CCCC(C)C1)c1ccc2c(c1)OCO2 (stereo not drawn)	none
COC(=O)[C@]12C[C@H](CC(=O)N3CCC(c4ccccc4)CC3)C(=O)N(CCc3ccc(OC)c(OC)c3)C1=C[C@H](C(C)C)O[C@@H]2C1CC1	none (no result: A3G deaminase, FAS-TE inh, A3A deaminase)
CCOC(=O)C1CCN(C(=O)c2ccc3c(=O)n4nc(Nc5ccccc5OC)sc4nc3c2)CC1	FAS-TE inh 54 (no result: A3G deaminase, A3A deaminase) | FAS-TE inh conf 59
O=C1CCC(NC(=O)Cc2ccccc2)C(=O)N1 (stereo not drawn)	none (no result: A3G deaminase, FAS-TE inh, A3A deaminase)
CCOC(=O)c1sc2nc(N3CCOCC3)c3c(c2c1N)CCCC3	none
COc1ccc(-n2c(COc3ccccc3)nnc2SCc2nc3ccccc3[nH]2)cc1	none (no result: A3G deaminase, FAS-TE inh, A3A deaminase)
CC1CCCN(C(=O)COC(=O)c2cc([N+](=O)[O-])ccc2N2CCOCC2)C1 (stereo not drawn)	FAS-TE inh 81 | FAS-TE inh conf 84
C[C@H]1C2CC(OC(=O)Nc3ccc(C#N)cc3)C(C2)[C@H]2CCCCN21 (stereo partly drawn)	none (no result: A3G deaminase, FAS-TE inh, A3A deaminase)
CC1CC(C)CN(C(=O)COC(=O)c2cc([N+](=O)[O-])ccc2N2CCOCC2)C1 (stereo not drawn)	FAS-TE inh 83 | FAS-TE inh conf 81
CCOC(=O)C1CCN(C(=O)c2ccc3c(=O)n4nc(Nc5cc(C)ccc5C)sc4nc3c2)CC1	FAS-TE inh 55 | FAS-TE inh conf inactive
S=c1[nH]nc(-c2cccs2)n1/N=C/c1c(Cl)cccc1Cl	none
O=[N+]([O-])c1ccc(C[n+]2cccc3ccc4cccnc4c32)cc1	none

From PubChem
